Results reported in the supplement of paper PMC13380429.

Test system: Vero E6 infected with SARS-CoV-2
Experiment: inhibition of SARS-CoV-2 cytopathic effect; higher = more antiviral protection, active = above 15
Conditions: 48 h

Measured: inhibition of SARS-CoV-2 cytopathic effect

O=C(CCBr)N1CC[N+]2(CC1)CC[N+]1(CCN(C(=O)CCBr)CC1)CC2 [spirobromin]
inactive: 1 nM -0.01% | 8.33 nM -0.86% | 100 nM -0.61% | 833.33 nM -2.75% | 10000 nM -3.3%

CC1(C)OC2(C)C(O)CC1CC2O (stereo not given) [epomediol]
inactive: 1 nM 7.71% | 8.33 nM 1.77% | 100 nM 4.4% | 833.33 nM 1.92% | 10000 nM 3.17%

CCOc1c2c(c(OCC)c3ccccc13)C(=O)N(c1ccc(CC(=O)NS(=O)(=O)c3ccccc3)cc1)C2
inactive: 1 nM 2.87% | 8.33 nM 0.35% | 100 nM 0.73% | 833.33 nM -1.03% | 10000 nM 0.05%

C1CCC(NC2CCCCC2)CC1 [dicyclohexylamine]
inactive: 1 nM 2.51% | 8.33 nM 6.58% | 100 nM 13.2% | 833.33 nM 0.43% | 10000 nM -2.8%

COc1ccccc1S(=O)(=O)Nc1ccc2c(c1)CN(C)C(=O)N2
inactive: 1 nM 2.59% | 8.33 nM 3.07% | 100 nM 0.97% | 833.33 nM 1.47% | 10000 nM -5.29%

CS(=O)(=O)Oc1ccc2c(NC(N)=O)c(C(=O)c3ccc(Cl)cc3Cl)oc2c1 [lirimilast]
inactive: 1 nM -4.96% | 8.33 nM -9.08% | 100 nM -8.83% | 833.33 nM -12.5% | 10000 nM -5.64%

CNC(=O)c1ccc(N2C(=S)N(c3cnc(C#N)c(C(F)(F)F)c3)C(=O)C23CCC3)cc1F [apalutamide]
inactive: 1 nM 0.94% | 8.33 nM 1.02% | 100 nM 1.33% | 833.33 nM 0.68% | 10000 nM 1.02%

CC(C)(C)NC(=O)[C@@H]1C[C@@H]2CCCC[C@@H]2CN1C[C@@H](O)[C@H](Cc1ccccc1)NC(=O)[C@H](CC(N)=O)NC(=O)c1ccc2ccccc2n1 [saquinavir]
inactive: 1 nM -9.33% | 8.33 nM -7.46% | 100 nM -1.46% | 833.33 nM -6.25% | 10000 nM -22%

CN1C(=O)N(C)C2C1N(C)C(=O)N2C (stereo not given) [mebicar]
inactive: 1 nM -5.8% | 8.33 nM -1.8% | 100 nM -3.06% | 833.33 nM -1.23% | 10000 nM -2.18%

Cn1c(=O)c2c(ncn2CC(O)CO)n(C)c1=O (stereo not given) [dyphylline]
inactive: 1 nM 1.96% | 8.33 nM -3.64% | 100 nM 0.25% | 833.33 nM 1.93% | 10000 nM -0.77%

COc1ccc(OC)c(C(O)C(C)N)c1 (stereo not given) [methoxamine]
inactive: 1 nM 0.07% | 8.33 nM -0.09% | 100 nM 1.61% | 833.33 nM 3.81% | 10000 nM 0.66%

CC(=O)O/N=C1\C(=O)N(Cc2cc(Cl)ccc2Cl)c2ccc(Cl)cc21
inactive: 1 nM -1.23% | 8.33 nM 0.39% | 100 nM 0.49% | 833.33 nM 3.77% | 10000 nM 4.47%

C[C@H](CCC(=O)NCCS(=O)(=O)O)[C@H]1CC[C@H]2[C@@H]3[C@@H](O)C[C@@H]4C[C@H](O)CC[C@]4(C)[C@H]3CC[C@]12C [ursodeoxycholyltaurine]
inactive: 1 nM -1.76% | 8.33 nM 3.52% | 100 nM 1.07% | 833.33 nM -3.74% | 10000 nM -4.25%

Fc1ccc(-c2cncc(CN3CCN(c4cccc5c4OCCO5)CC3)c2)cc1 [adoprazine]
inactive: 1 nM -1.19% | 8.33 nM -1.15% | 100 nM 2.28% | 833.33 nM 1.56% | 10000 nM 0.22%

O=C(O)c1ccc(S(=O)(=O)N(Cc2ccc(OC(F)(F)F)cc2)c2ncc(C(F)(F)F)cc2Cl)cc1
inactive: 1 nM 1.52% | 8.33 nM -0.05% | 100 nM 1.73% | 833.33 nM 1.99% | 10000 nM 4.63%

Cc1ncc[nH]1 [2-methylimidazole]
inactive: 1 nM -0.11% | 8.33 nM 1.86% | 100 nM 0.89% | 833.33 nM -3.06% | 10000 nM 0.33%

Cc1cc(C(=O)O)sc1C(N)C(=O)O (stereo not given)
inactive: 1 nM 0.31% | 8.33 nM -0.48% | 100 nM -1.39% | 833.33 nM 1.06% | 10000 nM -0.02%

Cc1c(N(C)C)c(=O)n(-c2ccccc2)n1C [amidopyrine]
inactive: 1 nM -14.8% | 8.33 nM -9.18% | 100 nM -12% | 833.33 nM -13.2% | 10000 nM -11.7%

CC(C)(C)c1ccc(CN2CCN(C(c3ccccc3)c3ccc(Cl)cc3)CC2)cc1 (stereo not given) [buclizine]
inactive: 1 nM -1.54% | 8.33 nM -0.87% | 100 nM 0.71% | 833.33 nM 0.45% | 10000 nM 2.38%

C[C@@H](O)[C@@H]1NC(=O)[C@H](CCCCN)NC(=O)[C@@H](Cc2c[nH]c3ccccc23)NC(=O)[C@H](Cc2ccccc2)NC(=O)[C@@H](NC(=O)[C@H](N)Cc2ccccc2)CSSC[C@@H](C(=O)N[C@H](CO)[C@@H](C)O)NC1=O [octreotide]
inactive: 1 nM 2.23% | 8.33 nM -0.63% | 100 nM -1.24% | 833.33 nM 3.26% | 10000 nM -1.58%

CCC(=O)O[C@]1(C(=O)COC(C)=O)CC[C@H]2[C@@H]3C[C@H](C)C4=CC(=O)C=C[C@]4(C)[C@H]3[C@@H](O)C[C@@]21C [methylprednisolone-aceponate]
inactive: 1 nM 1.61% | 8.33 nM 1% | 100 nM 0.19% | 833.33 nM 3.54% | 10000 nM 2.69%

CNc1cc2c(Nc3cccc(Br)c3)ncnc2cn1
inactive: 1 nM -1.96% | 8.33 nM -0.58% | 100 nM -1.36% | 833.33 nM -4.84% | 10000 nM -2.22%

COc1cc2c(cc1OC)[C@@]13CCN4CC5=CCO[C@H]6CC(=O)N2[C@H]1[C@H]6[C@H]5C[C@H]43 [brucine]
inactive: 1 nM 7.12% | 8.33 nM 1.25% | 100 nM 3.51% | 833.33 nM 2.71% | 10000 nM 0.47%

C[C@@H]1Cc2c([nH]c3ccccc23)[C@@H](c2c(F)cc(/C=C/C(=O)O)cc2F)N1CC(C)(C)F
inactive: 1 nM 0.69% | 8.33 nM 1.08% | 100 nM -2.47% | 833.33 nM -1.93% | 10000 nM -3.78%

CC(C)(C)NC[C@H](O)c1ccc(O)cc1Cl [meluadrine]
inactive: 1 nM -1.16% | 8.33 nM 1.91% | 100 nM 1.61% | 833.33 nM -2.53% | 10000 nM -3.94%

CCOC(=O)c1ccc(NC2CCCCC2)c(N)c1 [ferrostatin-1]
inactive: 1 nM 0.05% | 8.33 nM 3.56% | 100 nM 2.61% | 833.33 nM 2.6% | 10000 nM 2.1%

C[C@H](NC(=O)CNC(=O)c1cccc(Cl)c1)c1ccccc1
inactive: 1 nM -3.1% | 8.33 nM 0.31% | 100 nM -4.2% | 833.33 nM -1.91% | 10000 nM 0.27%

CNC(=O)Oc1cccc2ccccc12 [carbaril]
inactive: 1 nM -0.49% | 8.33 nM -0.59% | 100 nM 0.05% | 833.33 nM 1.22% | 10000 nM -0.51%

Cc1cccc(Cc2c[nH]cn2)c1C [detomidine]
inactive: 1 nM -2.36% | 8.33 nM -0.01% | 100 nM 1.67% | 833.33 nM -2.3% | 10000 nM 2.25%

Cc1cc(Nc2ncnc3ccc(-c4ccc(CNCCS(C)(=O)=O)o4)cc23)ccc1Oc1ccn2ncnc2c1 [HER2-Inhibitor-1]
inactive: 1 nM 2.32% | 8.33 nM 3.23% | 100 nM -0.2% | 833.33 nM -2.65% | 10000 nM 3.1%

CC(=O)OCC(=O)[C@H]1CC[C@H]2[C@@H]3CC[C@H]4C[C@H](O)CC[C@]4(C)[C@H]3C(=O)C[C@]12C [alfadolone-acetate]
inactive: 1 nM 3.28% | 8.33 nM 3.18% | 100 nM 2.11% | 833.33 nM 1.64% | 10000 nM -4.57%

O=C(CCCN1CCN(c2ccccn2)CC1)c1ccc(F)cc1 [azaperone]
inactive: 1 nM 0% | 8.33 nM -7.58% | 100 nM -6.03% | 833.33 nM -5.15% | 10000 nM 0.26%

CC(=O)c1cnc2ccc(-c3cc(Cl)c(O)c(Cl)c3)nc2c1N[C@H]1CC[C@H](CN(C)C)CC1
inactive: 1 nM -1.51% | 8.33 nM 0.72% | 100 nM -1.37% | 833.33 nM 0.11% | 10000 nM -5.46%

Nc1nc2c(c(N3CCNCC3)n1)CCC1=C2[C@@H]2CCCC[C@@H]2O1
inactive: 1 nM 1.61% | 8.33 nM 0.48% | 100 nM 1.56% | 833.33 nM 2.05% | 10000 nM -2.01%

COc1ccccc1N1CCN(CC(O)COc2cc(OC)c(OC)c(OC)c2)CC1 (stereo not given) [enciprazine]
inactive: 1 nM 0.76% | 8.33 nM 1.14% | 100 nM 0.33% | 833.33 nM -0.53% | 10000 nM -2.4%

N#Cc1c(N)nc(SCc2csc(-c3ccc(Cl)cc3)n2)c(C#N)c1-c1ccc(OCCO)cc1 [capadenoson]
inactive: 1 nM 0.18% | 8.33 nM -0.34% | 100 nM -1.11% | 833.33 nM -2.63% | 10000 nM -3.59%

CNc1nc(NCc2ccc(NS(C)(=O)=O)cc2Cl)cc(-c2ccccn2)n1
inactive: 1 nM -1.79% | 8.33 nM -3% | 100 nM 0.48% | 833.33 nM -2.53% | 10000 nM 2.16%

O=C(Nc1ccc(C(F)(F)F)cn1)N1CCN(c2ncccc2C(F)(F)F)CC1
inactive: 1 nM -2.83% | 8.33 nM 0.93% | 100 nM 1.25% | 833.33 nM 1.49% | 10000 nM -0.71%

Cc1ncc(C[n+]2csc(CCOP(=O)(O)OP(=O)(O)O)c2C)c(N)n1 [thiamine-pyrophosphate]
inactive: 1 nM 2.5% | 8.33 nM 1.37% | 100 nM -0.57% | 833.33 nM 2.37% | 10000 nM 0.01%
